From PubChem BioAssay AID504941 (Broad Institute, 2011)
Screen size: about 1,200 compounds; about 170 (14%) were called active. The list is a sample of the results. Potency and affinity values are given separately. Values without a mark were called inactive. No rule for the calls is given here.

Assay: twin-arginine translocation blockade, bacterial reporter – cherry-pick, set 2, plate reader, dose response (AID 504941)
Conditions: E. coli Tat transport reporter; series mostly up to 38 µM; activity change, negative = inhibition: at the top concentration

Row | Structure (SMILES) | activity change, negative = inhibition [%]
1 | COc1ccc(Nc2nc(NCCO)nc(OC)n2)cc1 | 12.2
2 | CCOC(=O)CC(NC(=O)c1cccc2c1C(=O)N(Cc1cccnc1)C2)c1ccc(OCC)c(OC)c1 (stereo not given) | 22.5
3 | OC1(c2ccccc2Cl)NN=C2CCCCCN21 (stereo not given) | 2.37
4 | Cc1nc2ccccn2c1/C(O)=C1\C(=O)C(=O)N(CCN(C)C)C1c1ccco1 (stereo not given) | -13.9
5 | COc1ccccc1N1C(=NC(=O)CCc2ccccc2)SC2CS(=O)(=O)CC21 (stereo not given) | 1.05
6 | COc1ccc(Cc2nnc(NS(=O)(=O)c3ccc(Cl)cc3)s2)cc1OC | -17.9
7 | CCNc1c(NS(=O)(=O)c2ccc(OC)cc2)c(=O)oc2ccccc12 | 48
8 | Oc1ccc(/C=N/Nc2ccccc2)cc1 | 6.32
9 | CC(C)c1nnc(NC(=O)CCS(=O)(=O)Cc2ccccc2)s1 | 21.5
10 | CC(=O)NS(=O)(=O)c1ccc(NC(=O)c2cc(-c3cccs3)nc3ccccc23)cc1 | 5.92
11 | O=C(Cn1ccc(C(F)(F)F)n1)Nc1ccc(S(=O)(=O)NCc2ccco2)cc1 | 11.5
12 | CCC(C)n1nccc1NC(=O)C(C)Cl (stereo not given) | -9.12
13 | O=C(Nc1cccc(-c2nc3cccnc3s2)c1)C1c2ccccc2Oc2ccccc21 | 21.1
14 | Nc1cc(OC(=O)c2ccc(F)cc2)nn1S(=O)(=O)c1ccc(F)cc1 | -2.53
15 | CC(C)(C)n1nnnc1C(c1cc2cc3c(cc2[nH]c1=O)OCCO3)N1CCSCC1 (stereo not given) | 8.61
16 | Cc1cc(C(C#N)c2ccccc2F)n2ncnc2n1 (stereo not given) | -3.6
17 | C=CCc1c(C)nc(C)nc1N/N=C/c1ccc(N(C)C)cc1 | 3.93
18 | COc1ccc(S(=O)(=O)N(C)c2ccc(C(=O)N3CCOCC3)cc2)cc1 | -2.72
19 | CCCCOc1ccc(C2CC(=O)N(C)C2=O)cc1 (stereo not given) | 15.5
20 | CC[C@H]1OC(=O)[C@H](C)[C@@H](O[C@H]2C[C@@](C)(OC)[C@@H](O)[C@H](C)O2)[C@H](C)[C@@H](O[C@@H]2O[C@H](C)C[C@H](N(C)C)[C@H]2O)[C@](C)(OC)C[C@@H](C)C(=O)[C@H](C)[C@@H](O)[C@]1(C)O | 21.8
21 | NC(=O)c1ccccc1NC(=O)COc1ccc2c(c1)OCO2 | -15.4
22 | CCCN(Cc1ccccc1)C(=S)Nc1ccc(SC(F)F)cc1 | -28.4
23 | c1ccc2c(OCCCN3CCCCCC3)cccc2c1 | 11.3
24 | C[C@H](NC(=O)c1nc[nH]c1C(=O)NCc1ccc(CNC(=O)OC(C)(C)C)cc1)c1ccccc1 | -35
25 | CC(C)(C)OC(=O)N[C@@H](Cc1ccccc1)[C@H](O)c1ccco1 | -13
26 | Cc1ccccc1-c1nc(CN2CCC(C(=O)O)CC2)c(C)o1 | -19.8
27 | CC(O/N=C/c1ccc(OC(F)F)cc1)C(=O)Nc1cccc(S(=O)(=O)N2CCOCC2)c1 (stereo not given) | 10.4

Row | Structure (SMILES) | activity change, negative = inhibition [%]
28 | Fc1ccc(-n2c(-c3ccc4ccccc4n3)n[nH]c2=S)cc1Cl | 28.2
29 | Nc1nc(CN2CCCCC2)cs1 | 18.1
30 | CCCn1c2c(c(=N)c3c1CCC3)CCCC2 | 8.27
31 | COc1ccc(C2OC(=O)CC2C(=O)NCc2ccc(F)cc2)cc1OC (stereo not given) | 4.42
32 | Cc1ccc2oc3c(c(=O)c2c1)C(c1cccs1)N(CCCN(C)C)C3=O (stereo not given) | -22.4
33 | CC(=O)N1CCN(c2cc3c(cc2F)c(=O)c(C(=O)O)cn3C2CC2)CC1 | 408
34 | CC(C)C[C@@H](CN1CCC[C@@H]1CN1C(=O)C(=O)NC[C@@H]1Cc1ccccc1)N1C[C@H](Cc2ccc(O)cc2)N(CC2CCCCC2)C(=O)C1=O | -8.76
35 | CCCC(=O)c1c[nH]c(C(=O)N2CCOCC2)c1 | -22.5
36 | CCC(=NCCc1ccc(OC)c(OC)c1)C1=C(O)CC(C)(C)CC1=O | -14.1
37 | N#Cc1nc(-c2ccccc2Cl)oc1N1CCN(C(=O)c2ccco2)CC1 | -6.45
38 | O=C(NNc1ncnc2c1cnn2-c1ccccc1)c1cccs1 | 2.73
39 | C1=C(CCNc2ncnc3c2cnn3-c2ccccc2)CCCC1 | -9.98
40 | COc1cccc(C(=O)N(CN2CCCC2=O)c2cccc(Cl)c2)c1OC | 2.99
41 | O=C(Nc1ccc(Cl)c(C(F)(F)F)c1)NC1CC2CCCC(C1)N2C1CC1 (stereo not given) | 16.9
42 | CCOc1ncccc1C(=O)N(CC)CC(=O)Nc1ccc(NC(C)=O)cc1 | 9.92
43 | CCCCN(C)CCn1c(=S)[nH]c2ncccc2c1=O | -6.89
44 | CN(C(=O)COC(=O)c1cccc(S(=O)(=O)N2CCOCC2)c1)C1CCS(=O)(=O)C1 (stereo not given) | 6.11
45 | CC(C)C(C(=O)NC1CCCC1)N(CC1CCCO1)C(=O)CNS(=O)(=O)c1ccccc1 (stereo not given) | -0.216
46 | CCOc1nc(Nc2ccc(OC)c(Cl)c2)nc(OCC)n1 | -7.13
47 | Cc1ccc(C)c(N2CCN(c3ccc4cc(S(=O)(=O)N5CCCCC5)ccc4n3)CC2)c1 | 10.4
48 | O=C(CCCc1nc2ccccc2s1)NC1CCOC1=O (stereo not given) | -11.4
49 | Cc1ccc(S(=O)(=O)Nc2ccnc(-c3cccnc3)n2)cc1 | 9.87
50 | Clc1ccccc1-c1ccc2ncnc(NCc3cccnc3)c2c1 | 7.13
51 | CC1CC(OC(=O)C(O)c2ccccc2)CC(C)(C)N1C (stereo not given) | -5.37
52 | CC1CCN(CC[C@H]2CCCN2S(=O)(=O)c2cccc(O)c2)CC1 | 8.51
53 | CC1CCN(C(=O)c2ccc(S(=O)(=O)N3CCCC3)cc2)CC1 | 10.2
54 | COc1ccc(/C=C/C(=O)OCc2cc(=O)n3c(n2)sc2ccccc23)cc1 | -12

Row | Structure (SMILES) | activity change, negative = inhibition [%]
55 | CCN1CCN(C(=O)C(NS(=O)(=O)c2ccc3nc(C)sc3c2)C(C)C)CC1 (stereo not given) | -20.5
56 | O=C(CCNC(=O)c1ccc([N+](=O)[O-])cc1)Nc1cccc(S(=O)(=O)N2CCCCCC2)c1 | -10.6
57 | O=C(NCCc1ccccc1)c1ccc2c(c1)OCCCO2 | -10.6
58 | O=C(CN1CCN(c2ccc(O)cc2)CC1)Nc1ccc2c(c1)OCCO2 | 21.3
59 | Cc1cc(Cl)c(S(=O)(=O)NC(C(=O)O)C(C)C)cc1OCC(=O)NC1CCCCC1 (stereo not given) | -0.619
60 | C[C@@H]1CN(c2c(F)c(F)c3c(=O)c(C(=O)O)cn(C4CC4)c3c2F)C[C@H](C)N1 | 303
61 | Nc1nc(=O)n(C2CC(O)C(CO)O2)cc1F (stereo not given) | 181
62 | CCNC(=S)NCCN1CCOCC1 | 7.35
63 | CCCc1cc(=O)[nH]c2nnc(SCC(=O)Nc3ccc4c(c3)OCCO4)n12 | 1.25
64 | O=C(Nc1ccc2c(c1)OCCO2)c1ccc(Cl)c(S(=O)(=O)N2CCCCC2)c1 | 6.22
65 | C=CCN(CC=C)S(=O)(=O)c1ccc(NC(=S)NC(=O)C2CC2)cc1 | -41.6
66 | COc1ccc(-c2cc(C(=O)Oc3ccc([N+](=O)[O-])cc3)c3ccccc3n2)cc1 | 30.5
67 | COc1ccc(-c2cc(C)no2)cc1S(=O)(=O)NCCCN1CCCCCC1 | 9.9
68 | CCOc1ccc2[nH]c(C)c(CN3CCCCC3)c(=O)c2c1 | 17.6
69 | Cc1cc(-n2c(C)cc(C(=O)COc3cccnc3[N+](=O)[O-])c2C)no1 | 0.514
70 | O=C(N1CCCC1)C12CC3CC(C1)CC(C(=O)N1CCCC1)(C3)C2 | 4.29
71 | COc1cc(C(=O)NCCOC(=O)c2cccc(N(C)C)c2)cc(OC)c1OC | -12.9
72 | C/C(=N\NC(=O)c1cccc(O)c1)c1cccc(NC(=O)c2ccc(F)cc2)c1 | 7.5
73 | Cc1cc(C)cc(-n2c(C)cc(/C=C3\C(=N)N4N=C(CC(C)C)SC4=NC3=O)c2C)c1 | 7.24
74 | COc1ccc(NS(=O)(=O)c2ccc(NC(=O)Cc3cccs3)cc2)cc1 | 12.2
75 | O=S(=O)(N1CCCCC1)N1CCN(c2ccccc2F)CC1 | -1.04
76 | CCOC(=O)C(C(=O)Nc1ccc(C)cc1)C1CCCCC1 (stereo not given) | 17.6
77 | CC(CN1CCOCC1)(NS(=O)(=O)c1ccccc1)c1ccccc1 (stereo not given) | -6.65
78 | Cc1ccccc1NC1=NC(=S)N(c2ccccc2)C12CCOC(C)(C)C2 (stereo not given) | -0.879
79 | CC(C)OC(=O)c1c(NC(=O)c2ccco2)sc2c1CCCC2 | -6.21
80 | CCOC(=O)CC(=O)Nc1ccccc1C(=O)O | -1.16
81 | O=C(O)CCC(=O)Nc1sc2c(c1C(=O)Nc1cccc3ccccc13)CCCCC2 | -7.8

Row | Structure (SMILES) | activity change, negative = inhibition [%]
82 | CCCCNC(=O)CCCn1c(=O)[nH]c2ccc(Br)cc2c1=O | -10.4
83 | O=C1OCc2ccc(NC(=O)C3CC3)cc21 | -7.47
84 | OCCN1CCN(C(=S)Nc2ccc(Oc3ccccc3)cc2)CC1 | -21.3
85 | Cc1ccc(CS(=O)(=O)CCC(=O)NCCCN2CCCC2)cc1 | 2.96
86 | Cc1ccc(CC(=O)NCCS(=O)c2ccc(Cl)cc2)cc1 (stereo not given) | 12.3
87 | O=C(CN1C(=O)NC2(CCCCC2)C1=O)NCc1cccs1 | 22.5
88 | COCn1c(-c2cccc(Br)c2)nc2ccccc21 | 21.4
89 | COc1cc(Cl)ccc1OCc1cc(C(=O)NCC(C)(C)N2CCOCC2)no1 | -6.94
90 | CSc1ccccc1OCc1cc(C(=O)N(C)Cc2c(C)n[nH]c2C)no1 | 12.3
91 | NS(=O)(=O)c1ccc(NC(=O)CSc2nnc(-c3ccc(O)cc3)o2)cc1 | 8.57
92 | O=C(CSc1nnc(-c2cccnc2)o1)Nc1ccc(Cl)cc1 | 12.1
93 | CC(=O)N1Cc2cc([N+](=O)[O-])ccc2Oc2ccccc21 | 12.2
94 | CC(=O)NC(Cc1cnc[nH]1)C(=O)O (stereo not given) | 6.77
95 | CCCN(C(=O)Cn1c(C(F)(F)F)nc2ccccc21)C1CCS(=O)(=O)C1 (stereo not given) | 8.26
96 | O=C(NCc1ccccc1)c1ccc(F)c(F)c1 | 7.16
97 | O=C(NCc1ccccc1)c1ccc(Br)o1 | -13.9
98 | Cc1ccc(OCCNC(=O)c2cc(-n3cnnc3)ccc2Cl)cc1C | -6.14
99 | C[C@@H]1O[C@@H](Oc2c(-c3ccc(O)c(O)c3)oc3cc(O)cc(O)c3c2=O)[C@H](O)[C@H](O)[C@H]1O | 12.2
100 | COc1ccc(Cl)cc1NC(=S)NCc1cccnc1 | 22.5
101 | CC(C)N1CCc2c(sc(NC(=O)c3ccc(S(=O)(=O)N4CCc5ccccc54)cc3)c2C(N)=O)C1 | 34.7
102 | CC(NC(=O)c1ccc([N+](=O)[O-])o1)C12CC3CC(CC(C3)C1)C2 (stereo not given) | 15.2
103 | COc1ccccc1N1CCN(C(=O)c2cc3c(=O)n4ccccc4nc3s2)CC1 | 11
104 | Cc1ccc(NC(=O)CSc2nccn2C)cc1F | 17
105 | CCCNC(=O)c1cc(C)no1 | 6.59
